Records with an inconclusive call do not appear. The source made the active and inactive calls. How the source made its calls, unless noted: active means hit-call score of the fitted dose curve at least 0.9, where 1 is the maximum; inactive means score below 0.9.
Assay: CCTE_Harrill_HTTr_CellCount_MCF7: CCTE's Cell Proliferation Assessment for the High-Throughput Transcriptomics (HTTr) Platform, Harrill Lab (AID 2284012; active means hit-call score of the fitted dose curve at least 0.9, where 1 is the maximum;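 further: cells exposed to compound for six hours; intended direction is loss of nuclei count meaning fewer cells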)
Procedure, shortened: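 MCF-7 cells were exposed for 6 h to an eight-point dilution series; Hoechst-labeled nuclei were counted by high content imaging. Curves were fitted bidirectionally against DMSO as negative control and baseline, with signal loss indicating reduced cell count.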

Row | Compound | outcome
1 | CCOc1nc(C(Cl)(Cl)Cl)ns1 | inactive
2 | COP(=S)(OC)Oc1ccc([N+](=O)[O-])c(C)c1 | inactive
3 | COC(=O)NC(=S)Nc1ccccc1NC(=S)NC(=O)OC | inactive
4 | CCNC(=O)NC(=O)C(C#N)=NOC | inactive
5 | CCCN(CC)CC1COC2(CCC(C(C)(C)C)CC2)O1 (stereo unspecified) | inactive
6 | COC(=O)NS(=O)(=O)c1ccc(N)cc1 | inactive
7 | C=CCOC(=O)C(C)(C)OC(=O)c1cc(-n2c(=O)cc(C(F)(F)F)n(C)c2=O)ccc1Cl | inactive
8 | CS(=O)(=O)c1cc(C(F)(F)F)ccc1C(=O)c1cnoc1C1CC1 | inactive
9 | CC(C)Oc1cccc(NC(=O)c2ccccc2C(F)(F)F)c1 | inactive
10 | CCC(C)n1c(=O)[nH]c(C)c(Br)c1=O (stereo unspecified) | inactive
11 | Nc1c(Cl)c(Cl)nc(C(=O)O)c1Cl | inactive
12 | CS(=O)(=O)c1ccc(C(=O)C2C(=O)CCCC2=O)c([N+](=O)[O-])c1 | inactive

Assay: CCTE_Shafer_MEA_acute_burst_number: CCTE's Neural Acute Assay for Single-Electrode Bursts, Shafer Lab (AID 2284013)
Procedure, shortened: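 Rat cortical cultures, DIV 13/15; 40 min baseline, then 40 min with compound 0.03-40 uM, 37 C. Spikes: 300-5000 Hz band-pass, threshold 8x rms noise. Readout = % change in single-electrode bursts vs baseline, loss-of-signal fit.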

Row | Compound | AC50 | outcome
13 | CCOc1cc(C(C)(C)C)ccc1C1COC(c2c(F)cccc2F)=N1 (stereo unspecified) | 3.12 µM (active) | –
14 | CCOc1nc(F)cc2nc(S(=O)(=O)Nc3c(Cl)cccc3Cl)nn12 | – | inactive
15 | C=C(C)CN(CC)c1c([N+](=O)[O-])cc(C(F)(F)F)cc1[N+](=O)[O-] | – | inactive
16 | CCCN(CC)CC1COC2(CCC(C(C)(C)C)CC2)O1 (stereo unspecified) | – | inactive
17 | CC(C)C1(C)N=C(c2ncccc2C(=O)O)NC1=O (stereo unspecified) | – | inactive
18 | Cc1nc(N(C)C)nc(OC(=O)N(C)C)c1C | – | inactive
19 | N#CN=C1SCCN1Cc1ccc(Cl)nc1 | – | inactive
20 | CCCC(=NOCC)C1=C(O)CC(CC(C)SCC)CC1=O (stereo unspecified) | – | inactive
21 | CCOC(=O)C(C)OC(=O)c1cc(Oc2ccc(C(F)(F)F)cc2Cl)ccc1[N+](=O)[O-] (stereo unspecified) | – | inactive

Assay: CCTE_Shafer_MEA_acute_burst_duration_mean: CCTE's Neural Acute Assay for Mean Burst Duration, Shafer Lab (AID 2284014);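 further: hits are decreases in mean burst duration relative to DMSO controls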
Procedure, shortened: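 Primary rat cortical neurons on 16-electrode MEA wells, treated on DIV 13 or 15 with compound (0.03-40 uM; ≥3 wells each). 40-min baseline and 40-min exposure recordings at 37 C; percent change in mean burst duration per well versus DMSO.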

Row | Compound | outcome | AC50
22 | CCOc1cc(C(C)(C)C)ccc1C1COC(c2c(F)cccc2F)=N1 (stereo unspecified) | inactive | –
23 | CNC(=O)Oc1cccc2ccccc12 | inactive | –
24 | CCOc1nc(F)cc2nc(S(=O)(=O)Nc3c(Cl)cccc3Cl)nn12 | inactive | –
25 | C=C(C)CN(CC)c1c([N+](=O)[O-])cc(C(F)(F)F)cc1[N+](=O)[O-] | inactive | –
26 | CCCN(CC)CC1COC2(CCC(C(C)(C)C)CC2)O1 (stereo unspecified) | inactive | –
27 | CC(C)C1(C)N=C(c2ncccc2C(=O)O)NC1=O (stereo unspecified) | inactive | –
28 | Cc1nc(N(C)C)nc(OC(=O)N(C)C)c1C | inactive | –
29 | N#CN=C1SCCN1Cc1ccc(Cl)nc1 | inactive | –
30 | CCCC(=NOCC)C1=C(O)CC(CC(C)SCC)CC1=O (stereo unspecified) | – | 31 µM (active)
31 | CCOC(=O)C(C)OC(=O)c1cc(Oc2ccc(C(F)(F)F)cc2Cl)ccc1[N+](=O)[O-] (stereo unspecified) | inactive | –
